HT1080-NT tox: qHTS for induction of synthetic lethality in tumor cells producing 2HG: qHTS for the HT-1080-NT fibrosarcoma cell line. Potency, µM (series often up to 46.1 µM), inactives show at the top dose activity, negative = less viability, hits mostly cytotoxic. actives 1.6% (n = 360,000). HT-1080-NT fibrosarcoma viability, CellTiter-Glo ATP luminescence, 48 h;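 further: NT is the 2HG producing partner of a matched IDH1 knockdown line; 0% = DMSO-treated cells and -100% = media-only wells without cells; nearly all actives have a fitted effect of over 55% in size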
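Toxicity toward the 2HG-producing NT line was scored as %Activity, normalised to DMSO and no-cell wells, from CellTiter-Glo luminescence after 48 hours' treatment.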
HT1080 IDH1KD tx: qHTS for induction of synthetic lethality in tumor cells producing 2HG: qHTS for the HT-1080-IDH1KD cell line. AID 686971, 2013. HT-1080 IDH1 knockdown viability, ATP luminescence, 48 h. Potency, µM (highest dose often 46.1 µM), without a hit: top-dose activity, negative = toxicity, hits mostly cytotoxic. actives 2% (n = 360,000);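 further: 0% = DMSO wells and -100% = cell-free medium wells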
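CellTiter-Glo luminescence after 48 h compound exposure at 37 degrees C of IDH1-knockdown HT-1080 cells in 5% FBS RPMI. %Activity scaled between DMSO wells and cell-free media wells, with curves fitted and assigned curve classes.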
TGFb SMAD3 inh: qHTS for Inhibitors of TGF-b; HepG2 CAGA-GFP TGF-b/SMAD3 reporter, GFP fluorescence, 18 h; TGF-beta stimulated, 500 pg/mL final; Potency, µM (top dose mostly 46.1 µM), without a hit: top-dose activity, negative = inhibition, hits mostly inhibitors; actives 1.2% (n = 410,000); further: on the % scale 0 is the no-effect control and ±100 the full control effect; nearly all actives have a fitted effect of over 65% in size
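Inhibition was scored as loss of TGF-beta-induced (500 pg/mL final, 18 hours, 37 degrees C) GFP in HEPG2 cells carrying a CAGA-GFP reporter, in DMEM with 1% FBS. Well GFP was summed per cell; Activity was normalised to unstimulated and stimulated DMSO wells, then concentration-response fitting.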
KB-3-1 tox: qHTS assay for MDR1-selective chemotherapeutics: Primary screen using the parental adenocarcinoma cell KB-3-1. KB-3-1 viability, CellTiter-Glo ATP luminescence, 72 h. Potency, µM (series often up to 46.1 µM), usual class: cytotoxic. actives 1.4% (n = 400,000). AID 1347075, 2019; further: on the % scale 0 is the no-effect control and ±100 the full control effect; nearly all actives have a fitted effect of over 60% in size
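Using CellTiter-Glo luminescence, growth of non-resistant KB-3-1 adenocarcinoma cells is assessed 72 h after pin-tool compound addition at 37 °C. Normalized responses across the concentration series yield fitted curves.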
HepG2 viability: qHTS for Inhibitors of TGF-b: Cytotox Counterscreen; Potency, µM (titrated, usually from 46.1 µM), for inactives: at the highest dose activity change, negative = cytotoxicity, most hits filed as cytotoxic; actives 0.76% (n = 410,000); HepG2 CAGA-GFP viability, ATP luminescence, 18 h
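CellTiter-Glo luminescence gave cytotoxicity after 18 hours at 37 degrees C. The cells were HepG2 CAGA-GFP in 1% FBS DMEM, stimulated with 500 pg/mL TGF-beta after compound addition. %Activity was normalised to no-cell wells (complete cell-killing) and DMSO (no toxicity), and curves were fitted and classified.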
KB-V1 cytotox: qHTS assay for MDR1-selective chemotherapeutics: Primary screen using the drug-selected MDR subline cells KB-V1. KB-V1 MDR cells viability, CellTiter-Glo, 72 h. Potency, µM (doses to about 46.1 µM), actives largely listed as cytotoxic. actives 3.4% (n = 400,000). AID 1347076, 2019; further: on the % scale 0 is the no-effect control and ±100 the full control effect; nearly all actives have a fitted effect of over 60% in size
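qHTS viability screen in drug-selected KB-V1 MDR cells: 72 h compound treatment at 37 degrees C, ATP luminescence end point.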
* marks the source's active call; other numbers are inactive results; i = inactive; ? = inconclusive; nt = no result shown. Rows were chosen to be rich in hits. Some 6.6% of all compounds tested hit in one or more screens of this group. The call rests on the fitted dose curve; in most records, active means well fitted curve in the direction sought with a large enough effect; inconclusive means small, poorly fitted or top-dose-only effect, or another doubt; inactive means no such curve, though single readings can be large; an effect the other way counts as inactive or inconclusive. Potency means the concentration at half of the fitted maximal effect.

SMILES	HT1080-NT tox	HT1080 IDH1KD tx	TGFb SMAD3 inh	KB-3-1 tox	HepG2 viability	KB-V1 cytotox
COc1cccc(-c2nnc3sc(CN4CCCCC4)cn23)c1	nt	nt	-12.9%	2.59µM*	-16.5%	i
COc1ccc(C2c3c(-c4ccccc4O)n[nH]c3C(=O)N2CCc2ccccc2)cc1 (stereo not drawn)	nt	nt	?	nt	-96.6%	nt
C#Cc1ccc(NC(=O)C2(C)CCN2C(=O)Cc2ccc(C(C)(C)C)cc2)cc1 (stereo not drawn)	?	10.3µM*	-29.6%	i	-19.5%	i
O=C(COCc1cc(-c2ccc3c(c2)OCO3)on1)Nc1cccnc1	6.51µM*	5.8µM*	-2.8%	i	7.5%	?
COc1ccc(-n2c(-c3ccccc3)cc3c2CCCC3=O)cc1	-11.8%	-10.1%	6.7%	?	-35.6%	11.6µM*
CCc1cccc(NC(=O)CSC2=Nc3ccccc3N=C(c3ccc(F)cc3)C2)c1	nt	nt	?	i	-30.6%	i
Cc1cccc(C)c1NC(=O)C(c1ccc(C(F)(F)F)cc1)n1c(=O)c(-c2cc3ccccc3[nH]2)nc2ccccc21 (stereo not drawn)	?	20.6µM*	nt	i	nt	i
CCOc1ccc(NC(=O)Cn2c(=O)n(Cc3ccc(C(=O)NCc4ccc(C)cc4)cc3)c(=O)c3ccccc32)cc1	nt	nt	3.4%	i	7.3%	i
Cc1ccc(C)c(-c2cc(C(=O)Nc3sc(C)c(C)c3C(N)=O)c3ccccc3n2)c1	?	?	-18.9%	?	-11.7%	4.11µM*
COc1ccc(-c2nnc(SCCOc3ccccc3C)o2)cc1OC	nt	nt	-0.3%	i	-15.3%	i
COc1cccc(-c2ccc(NC(=O)C3CCCN(Cc4cccc(C)n4)C3)cc2)c1 (stereo not drawn)	?	?	?	i	-59.3%	i
CCOc1cc(C(=O)OCc2cc(=O)n3nc(C4CC4)sc3n2)cc(OCC)c1OCC	nt	nt	-7.2%	i	1.8%	i
CC(C)Nc1ncnc2c1ncn2[C@H]1CN(Cc2ccc(-c3ccccc3)cc2)C[C@@H](CO)O1	?	?	-10.1%	?	-25.8%	i
Cc1ccc(Oc2c(C(N)=O)cc([N+](=O)[O-])cc2[N+](=O)[O-])cc1	?	?	?	20.6µM*	-82.5%	i
Cc1c(Cl)cccc1NC(=O)CC(c1cccs1)N1Cc2ccccc2C1=O (stereo not drawn)	nt	nt	?	i	-16.5%	?
Cc1cccc(-c2nc(SCC(=O)Nc3cccc(C(F)(F)F)c3)n3[nH]c(=O)cc3n2)c1	nt	nt	?	i	-32.1%	?
O=C(Nc1ccc(-c2nnc3n2CCCCC3)cc1)c1ccco1	24.0%	16.0%	3.7%	i	-7.1%	?
Cc1ccc(Cl)cc1N1CCN(C(=O)C2CCN(S(=O)(=O)c3c(C)noc3/C=C/c3ccccc3F)CC2)CC1	nt	nt	-6.9%	nt	2.1%	nt
CCc1nc2ccc(C(=O)NCCOc3ccc(OC)cc3)cn2c1N(CCC(C)C)CCN(C)C	?	20.6µM*	10.4%	i	-23.0%	i
CCOC(=O)c1c(C)sc2c1N(C(=O)CCl)c1cc(Cl)ccc1S2	23.1µM*	18.4µM*	?	?	-89.7%	?
COC(=O)c1ccc(-c2nc3ccccc3[nH]2)cc1	?	?	-10.7%	?	-35.3%	18.4µM*
O=C(NC1CCCCC1)C(c1ccc2ncccc2c1)N(Cc1ccccc1)C(=O)c1cccs1 (stereo not drawn)	?	?	-24.7%	i	-4.3%	23.1µM*
CCOc1ccccc1C(=O)N(Cc1ccco1)Cc1ccccc1F	nt	nt	-3.1%	nt	-26.6%	nt
C[C@@]12C(=O)Nc3ccc(Cl)cc3C(=O)N1[C@H]1c3cc(Cl)ccc3OC[C@@H]1[C@@H]2c1ccccc1	-25.9%	-28.3%	-6.0%	i	-34.6%	i
CC(C)(C)c1ccc(-c2n[nH]c(=S)n2Cc2ccccc2)cc1	?	?	?	i	12.6µM*	i
SMILES	HT1080-NT tox	HT1080 IDH1KD tx	TGFb SMAD3 inh	KB-3-1 tox	HepG2 viability	KB-V1 cytotox
CCOc1ccc(C(=O)N(Cc2ccc(C(C)C)cc2)Cc2ccco2)cc1	nt	nt	?	nt	-38.6%	nt
COc1ccc2cc3cc(C(=O)NCc4cccs4)oc3nc2c1	?	?	-9.1%	4.61µM*	-10.2%	?
C=CCNc1nc2cc(-c3ccccc3C)sc2c(=O)n1C	14.6µM*	9.2µM*	4.4%	20.6µM*	-33.9%	?
c1ccc(N=c2nc(-c3ccccc3)n(-c3ccccc3)s2)cc1	nt	nt	2.82µM*	?	-83.6%	16.4µM*
CCc1cc2c(=O)c(-c3cnn(-c4ccccc4)c3)c(C(F)(F)F)oc2c(CN(C)C)c1O	6.9%	1.5%	-1.8%	i	-5.4%	1.84µM*
Cc1ccc(S(=O)(=O)NCCC(=O)Nc2ccc(Cl)c(Cl)c2)cc1C	1.9%	-6.1%	?	i	-45.8%	?
COc1ccc(CCNCC(O)COc2cccc(Br)c2)cc1OC (stereo not drawn)	-15.9%	-19.2%	-17.7%	i	-14.4%	i
COc1ccc(CNC(=O)C(C)N2CCN(S(=O)(=O)c3ccccc3F)CC2)cc1 (stereo not drawn)	-0.3%	9.0%	-4.0%	i	8.5%	23.1µM*
O=C(CN1CCCC1)Nc1c2c(nc3ccccc13)N(Cc1ccccc1)CC2	?	?	-1.9%	i	-52.9%	23.1µM*
CCOC(=O)N1CCC(NC(=O)c2cnn(-c3ccc(F)cc3)c2-n2cccc2)CC1	nt	nt	-4.3%	i	-16.1%	?
Nc1nc2cc3c(cc2cc1C(=O)NCc1ccc(F)cc1)OCO3	?	?	nt	7.31µM*	nt	i
CCOc1ccccc1C(=O)Nc1ccccc1O	-11.0%	-5.5%	-5.4%	i	-14.7%	i
Cc1ccccc1OCC(=O)NCC(=O)OC(c1ccccc1)c1ccccc1	nt	nt	1.1%	i	3.0%	i
COc1ccccc1-c1cc(C(F)(F)F)nc(S(=O)(=O)CCCC(=O)Nc2cc(C)on2)n1	9.2µM*	4.11µM*	-6.1%	?	-35.4%	?
CC(C)(C)NC(=O)NC(=O)CN1CCN(C(c2ccccc2)c2ccccc2)CC1	12.3%	4.5%	2.6%	i	-4.4%	20.6µM*
COc1cc(OC)c(NC(=O)Nc2cccc(OCc3cc(=O)n4ccccc4n3)c2)cc1Cl	nt	nt	-29.3%	nt	-17.0%	nt
C=CCc1cc(Cl)ccc1OCCCNC(C)C	?	-26.0%	-10.8%	?	-33.4%	?
